{"source": "PubChem BioAssay AID1159580", "about": "(chemical genetic matrix, 2015)", "test": "chemical genetic growth profiling, strain panel (AID 1159580);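 also: tested at 20 µM; growth read once vehicle control cultures reached saturation at 30 °C; 1 = growth at the plate median or of vehicle wells; lower values mean less growth of the strain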", "conditions": "S. cerevisiae deletion strains, growth OD", "key": {"[1]": {"conditions": "locus YAL040C, strain CLN3, active compounds read low"}, "[2]": {"conditions": "locus YCL061C, strain MRC1 (second series), active compounds read low"}, "[3]": {"conditions": "locus YDR363W, strain ESC2, active compounds read low"}, "[4]": {"conditions": "locus YER002W, strain NOP16, active compounds read low"}, "[5]": {"conditions": "locus YMR307W, strain GAS1, active compounds read low"}, "[6]": {"conditions": "locus YNL128W, strain TEP1, active compounds read low"}, "[7]": {"conditions": "locus YNL175C, strain NOP13, active compounds read low"}, "[8]": {"conditions": "locus YNL197C, strain WHI3, active compounds read low"}, "[9]": {"conditions": "locus YNL224C, strain SQS1, active compounds read low"}, "[10]": {"conditions": "locus YOR083W, strain WHI5 (second series), active compounds read low"}}, "note": "Among all 5,500 compounds or so, about 2,000 (36%) were called active. Not shown: some 18% with an inconclusive outcome. Some of the results follow. Unmarked numbers belong to inactive results. Rule as the data show it: active = normalized growth mostly below about 0.91 (no sharp cut-off); inconclusive = no clear call, values can overlap the other calls; inactive = mostly above about 0.92.", "data": [{"smiles": "Cc1c(C)c2c(c(C)c1O)CCC(C)(CN1CCN(c3cc(N4CCCC4)nc(N4CCCC4)n3)CC1)O2", "note": "(centres undefined)", "values": [{"measurement": "normalized growth", "setting": "[1]", "result": "0.579 (active)"}, {"measurement": "normalized growth", "setting": "[2]", "result": 0.993}, {"measurement": "normalized growth", "setting": "locus YDR150W, strain NUM1, active compounds read low", "result": 0.997}, {"measurement": "normalized growth", "setting": "[3]", "result": 0.96}, {"measurement": "normalized growth", "setting": "[4]", "result": "1.15 [resistant] (active)"}, {"measurement": "normalized growth", "setting": "locus YGR229C, strain SMI1, active compounds read low", "result": 0.944}, {"measurement": "normalized growth", "setting": "locus YJR075W, strain HOC1, active compounds read low", "result": 0.959}, {"measurement": "normalized growth", "setting": "[5]", "result": 1}, {"measurement": "normalized growth", "setting": "[6]", "result": 1.07}, {"measurement": "normalized growth", "setting": "locus YNL153C, strain GIM3, active compounds read low", "result": 0.995}, {"measurement": "normalized growth", "setting": "[7]", "result": "1.09 [resistant] (active)"}, {"measurement": "normalized growth", "setting": "[8]", "result": 1.08}, {"measurement": "normalized growth", "setting": "[9]", "result": 1.07}, {"measurement": "normalized growth", "setting": "locus YNL322C, strain KRE1, active compounds read low", "result": 0.961}, {"measurement": "normalized growth", "setting": "[10]", "result": 1.04}, {"measurement": "normalized growth", "setting": "locus YPL055C, strain LGE1, active compounds read low", "result": 0.891}]}, {"smiles": "C[C@]12C=CC(=O)C=C1CC[C@@H]1C2=CC[C@]2(C)[C@@H](C(=O)CN3CCN(c4cc(N5CCCC5)nc(N5CCCC5)n4)CC3)CC[C@@H]12", "values": [{"measurement": "normalized growth", "setting": "locus YAL013W, strain DEP1, active compounds read low", "result": 0.97}, {"measurement": "normalized growth", "setting": "[1]", "result": 0.998}, {"measurement": "normalized growth", "setting": "[2]", "result": 0.976}, {"measurement": "normalized growth", "setting": "[3]", "result": 0.964}, {"measurement": "normalized growth", "setting": "[4]", "result": 1.01}, {"measurement": "normalized growth", "setting": "locus YGR078C, strain PAC10, active compounds read low", "result": 0.995}, {"measurement": "normalized growth", "setting": "locus YMR263W, strain SAP30, active compounds read low", "result": 0.993}, {"measurement": "normalized growth", "setting": "[5]", "result": 0.998}, {"measurement": "normalized growth", "setting": "[6]", "result": 1.03}, {"measurement": "normalized growth", "setting": "[7]", "result": 1.02}, {"measurement": "normalized growth", "setting": "[8]", "result": 1.04}, {"measurement": "normalized growth", "setting": "[9]", "result": 1.01}, {"measurement": "normalized growth", "setting": "[10]", "result": 1.01}]}]}
